A selection: hits, their analogues and other compounds. The true share with any hit is near 2.3%.
CHRM1 antagonist: antagonists of human M1 muscarinic receptor; CHO-K1 hM1, Fluo-8 calcium fluorescence, ACh EC80 antagonist; actives 1.3% (n = 360,000); P11229; inhibition, % at 3 µM;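 active = percent inhibition above its own plate's cutoff, namely the mean of that plate's compound wells plus 3 SD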;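 note: peak over basal fluorescence ratio during 140 s after agonist addition; 0% = ACh EC80 plus DMSO and 100% = DMSO alone without agonist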
Target sequence (P11229 whole entry, looked up): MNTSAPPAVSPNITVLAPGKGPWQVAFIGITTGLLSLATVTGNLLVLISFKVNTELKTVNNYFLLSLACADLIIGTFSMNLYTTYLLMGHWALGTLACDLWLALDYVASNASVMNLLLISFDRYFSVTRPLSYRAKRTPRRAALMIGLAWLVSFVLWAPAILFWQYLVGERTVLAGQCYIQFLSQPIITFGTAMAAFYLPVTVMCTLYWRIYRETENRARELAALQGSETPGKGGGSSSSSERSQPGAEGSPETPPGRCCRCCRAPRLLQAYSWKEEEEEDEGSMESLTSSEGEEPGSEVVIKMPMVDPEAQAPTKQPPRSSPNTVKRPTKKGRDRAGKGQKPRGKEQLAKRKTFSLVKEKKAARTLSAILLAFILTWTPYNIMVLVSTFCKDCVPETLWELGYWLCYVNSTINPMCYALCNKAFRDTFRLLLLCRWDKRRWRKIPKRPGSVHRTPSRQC
CHRM1 PAM: positive allosteric modulators of human M1 muscarinic receptor. actives 0.088% (n = 360,000). activation, % at 3 µM. CHO-K1 hM1, Fluo-8 calcium fluorescence, ACh EC20; 0% = ACh EC20, 100% = maximal ACh. P11229; in the data active = activation above about 19%, passing the limit was not always enough
CHO-K1 Ca antag: nonselective inhibitor or artifact in parental CHO-K1 cells. inhibition, % at 3 µM. actives 0.6% (n = 360,000). ATP-induced calcium, Fluo-8 fluorescence;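 active = inhibition above a per-plate cutoff, the plate's mean sample inhibition plus 3 SD, cut at about 24% in these data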;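 note: 0% = DMSO plus EC80 ATP and 100% = DMSO alone without ATP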
CHO-K1 Ca PAM: counter-screen for M1 PAMs: effect in parental CHO-K1 cells | ATP EC20, Fluo-8 calcium fluorescence; 0% at ATP EC20, 100% at ATP max | activation, % at 3 µM | actives 0.02% (n = 360,000);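 active = activation above the run cutoff, the mean activation of all test compounds plus 3 SD, cut at about 40% in these data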;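 note: peak over basal fluorescence ratio in a 140 s read after ATP addition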
CHRM1 agonist: human M1 muscarinic receptor agonism | CHO-K1 hM1, Fluo-8 calcium fluorescence, agonist mode; 0% DMSO, 100% acetylcholine EC100 | activation, % at 3 µM | actives 0.33% (n = 360,000) | AID 588814;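 active = activation above the run's mean compound activation plus 3 SD, cut at about 16% in these data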;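 note: peak over basal fluorescence ratio within a 140 s kinetic read after compound addition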
M1 ag parental: counter-screen for M1 agonists: effect in parental CHO-K1 cells; AID 602248; Fluo-8 calcium fluorescence; scaled to maximal ATP response, vehicle zero; activation, % at 3 µM; actives 0.48% (n = 360,000); in the data active = activation above about 15%;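 note: untransfected CHO-K1 host cells lacking M1 receptor as counterscreen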
An asterisk follows results filed as active.

SMILES	CHRM1 antagonist	CHRM1 PAM	CHO-K1 Ca antag	CHO-K1 Ca PAM	CHRM1 agonist	M1 ag parental
COc1ccc(/C=N/NC(=O)c2nnn(-c3nonc3N)c2-c2cccc(OC)c2)cc1	-8	4	-16	29	38*	9
CCOc1ccc(NC(=O)c2ccccc2CO)cc1	-6	3	30*	-7	-6	0
O=C(COc1ccc2ccccc2c1)Nc1ccc(Cc2ccncc2)cc1	43*	-20	25*	-3	0	11
O=C1C(=O)N(CCS(=O)(=O)c2ccccc2)c2ccc(Cl)cc21	3	3	0	-4	17*	1
Cc1ccc2c(c1)c1nnc(SCC(=O)Nc3ccc(N(C)C)cc3)nc1n2CC(=O)O	-23	10	-13	9	0	1
CCC(C)Sc1cccc(-c2nc3cc(C)ccn3c2NCc2ccccc2)c1 (stereo unspecified)	43*	-20	-6	11	-8	0
COc1ccc(S(=O)(=O)N2CCCC2C(=O)n2nc(C)cc2C)cc1 (stereo unspecified)	6	-7	30*	-15	-5	0
C[C@H](NC(=O)c1nc[nH]c1C(=O)NCC(=O)OCc1ccccc1)c1ccccc1	31*	-19	-7	18	-2	6
CCCn1c(-c2ccc(F)cc2)n[nH]c1=S	0	3	2	-4	-6	0
Cc1ccc(C(=O)NCCc2nc3ccccc3[nH]2)cc1[N+](=O)[O-]	5	-6	24*	-12	-1	1
COC(=O)CNC(=O)COC(=O)/C=C/c1ccc2ccccc2n1	5	-5	13	3	-2	16*
Cc1ccccc1C(=O)NC1CC2CCCC(C1)N2CC(C)C (stereo unspecified)	66*	-28	-4	-1	-9	0
COc1ccc(N2CC(NC(=O)N3CCN(c4ccccc4)CC3)CC2=O)cc1 (stereo unspecified)	-6	4	-5	20	-3	16*
O=C(Nc1ccc(Cl)c(Cl)c1)Nc1ccc(Br)cc1F	28	-19	28*	1	0	11
COc1ccc(N2CCN(CCCNC(=O)C3CCC(CNc4nc(=S)[nH]c5ccccc45)CC3)CC2)cc1 (stereo unspecified)	-3	4	-13	2	-7	5
COc1ccccc1CNC(=O)c1n[nH]c2ccccc12	-13	8	8	9	2	17*
O=c1oc2ccccc2c(Nc2ccccc2O)c1[N+](=O)[O-]	-9	4	3	6	-7	0
COc1ccc(-c2coc3cc(OC(C)=O)ccc3c2=S)cc1	-18	7	-10	-2	-2	0
O=C(Nc1ccc(S(=O)(=O)N2CCCC2)cc1)c1ccccc1	5	1	6	4	-4	1
Cn1nc(C(C)(C)C)cc1C(=O)NCc1ccc2c(c1)OCO2	19	-1	39*	-5	5	13
Cc1c(C(=O)NCCC2=CCCCC2)oc2ccc(S(=O)(=O)N3CCOCC3)cc12	42*	-14	10	11	3	6
CC(C)CC(O)(c1ccccc1)C(CN1CCOCC1)c1ccccc1 (stereo unspecified)	-3	1	-16	10	-3	0
COc1ccc(-c2csc(C(NC(C)=O)c3cccc(F)c3)n2)cc1 (stereo unspecified)	-14	19	14	-10	4	0
CN1CCN(C(=S)c2ccc(-c3cc(Cl)ccc3Cl)o2)CC1	-7	2	-11	20	-3	2
Cn1c(=O)c(-c2cccc(Cl)c2)c(O)c2ccccc21	-12	10	3	-2	-1	1
SMILES	CHRM1 antagonist	CHRM1 PAM	CHO-K1 Ca antag	CHO-K1 Ca PAM	CHRM1 agonist	M1 ag parental
FC(F)Oc1ccc(NC(=S)NC2CCCCCCC2)cc1	34*	-24	8	0	-6	14
CCn1c(C)nc2cc(C(=O)N/N=C/c3ccc(N4CCOCC4)cc3)ccc21	6	-6	-6	13	-6	3
CC(C)(C)CC(=O)O/N=C(\N)c1ccncc1	5	-1	-17	19	-2	0
O=C(C[n+]1cc(-c2ccccc2)n2c1CCCCC2)c1ccc(Cl)cc1	-7	5	-3	8	-10	0
NC(=O)CN1CCOCCOCCN(CC(N)=O)CCOCCOCC1	-22	5	49*	-2	0	2
COc1cc(OC)c(-c2c3cc(O)c(=O)cc-3oc3cc(O)c(O)cc23)cc1OC	74*	-28	68*	-16	385*	258*
O=C(NCC1CCCO1)c1ccccc1OCc1ccc(Cl)cc1 (stereo unspecified)	8	-5	-4	-2	-2	3
COC(=O)c1cc(NC(=O)CN2CCc3cc4c(cc3C2)OCCCO4)cc(C(=O)OC)c1	-16	7	2	8	-9	-1
Cc1ccc(S(=O)(=O)N2CCCC2C(=O)n2nc(C)cc2C)cc1 (stereo unspecified)	-9	8	-5	15	-4	0
O=c1c(Cc2c(F)cccc2Cl)c(O)ccn1CCCN1CCOCC1	-2	5	-6	12	-6	0
CCN1CCN(S(=O)(=O)c2ccc(Cl)c(C(=O)N(C)Cc3ccccc3)c2)CC1	-5	15	24*	17	1	0
Cc1ccc(NC(=S)NNS(=O)(=O)c2ccc3ccccc3c2)cc1Cl	-2	6	4	14	-10	3
Cc1c(Br)c([N+](=O)[O-])nn1C(C)C(=O)NCc1ccco1 (stereo unspecified)	3	6	-2	5	-8	0
CCOC(=O)c1ccccc1Cc1nc2ccccc2c(=O)[nH]1	98*	-26	-2	11	-8	0
CCOC(=O)c1ccc(-n2c(CCC(=O)O)ccc2-c2ccc(F)cc2)cc1	-1	-3	1	8	-3	7
CCOC(=O)C1CCCN(C(=O)C2c3ccccc3Oc3ccccc32)C1 (stereo unspecified)	35*	-30	6	8	79*	20*
Cc1ccccc1-c1nnc(SCC(=O)NCC2CCCO2)o1 (stereo unspecified)	-13	8	-14	20	-1	0
COc1ccc(CCNS(=O)(=O)c2ccc3c(c2)CCN3C(=O)CCC(=O)O)cc1OC	-2	7	5	12	-5	19*
CC1CCN(Cc2ccc(NC(=O)CC3Oc4ccccc4NC3=O)cc2)CC1 (stereo unspecified)	99*	-32	-1	15	-12	1
CCNc1nc(NC(C)C)nc(Oc2ccc(=O)n(C)n2)n1	9	-10	0	14	-10	4
CC(C)CSC1=NSC2=NC(=O)/C(=C\c3coc4ccccc4c3=O)C(=N)N12	60*	-32	60*	-5	143*	107*
